About 83,000 compounds went through this panel and 20% of them were active in at least one assay; those are over-represented in the sample as a whole.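 Growth was measured after 48 h exposure to one concentration of compound in 96-well plates. Values under 10 count as active.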 Unmarked numbers belong to inactive results. Activity calls are given as the source filed them.

In the first assay the test system is HT29 colon. In words: NCI-60 one-dose screen, 48 h (100 = growth as untreated, 0 = no growth, -100 = all killed). To be noted: 10 µM unless noted.
For the compound `C=CCn1c(SCC(=O)Nc2ccc(C(=O)/C=C/c3ccc(Cl)cc3)cc2)nnc1-c1c[nH]c2ccccc12`, the growth is 88.7%.
Same read-out and setting: for `O=C(NNc1nc2cc(F)c(F)cc2n2c(CN3CC4CNCC4C3)ccc12)c1cnccn1` (stereo unspecified) the value was 26.3%.
Still for that read-out and setting: for `COc1ccc2c(c1)c(CC(=O)[Se]CC#N)c(C)n2C(=O)c1ccc(Cl)cc1` the value was -8.37% (active).
In the case of `O=C(NNc1nc2cc(F)ccc2n2c(CN3CCC(O)C3)ccc12)c1cnccn1` (stereo unspecified), the growth was 23.8%.
As for `COc1ccc(COc2ccc(/C=C3\C(=O)Nc4ccccc43)cc2OC)cc1`, the growth was 108%.
Take `O=C(NNc1nc2cc(F)ccc2n2c(CO)ccc12)c1cnccn1`: the growth was 22%.
On the same count and under the same terms, the figure for `N#Cc1cn(Cc2ccc(Cl)cc2Cl)c(C(=O)c2ccc(Br)cc2)c1N` is 102%.
Still for that read-out and setting: for `O=C(CN1CCN(c2cc(=O)n(-c3ccccc3)c3ccccc23)CC1)Nc1nc(-c2ccccc2)cs1` the value was 73%; for `COc1ccc(CCOc2cc3c(cc2OC)CCN(C(=O)NCc2cocn2)C3c2ccc(C)cc2C)cc1` (stereo unspecified), -2.64% (active).
For `COc1ccc(Oc2ccc(/C=N/NC(=O)CSc3nc4ccccc4c(=O)n3-c3ccc(Cl)cc3)cc2)cc1`, the growth was 16.1%.
With `N#Cc1cccc(CN2CCC3=C(C2)C(=O)N(Cc2ccc(Cl)cc2)C2=NCCCN23)c1`, the growth is 28%.
On the same count and under the same terms, the figure for `O=C(NNc1nc2cc(F)ccc2n2c(CN3CC4CNCC4C3)ccc12)c1cnccn1` (stereo unspecified) is 29.2%.
Consider `CCOc1ccccc1NC1=C(Cl)C(=O)c2nc(C)ccc2C1=O`, for which the growth was 20%.
The same measure, in the same setting: the figure for `CCCCCc1ccc(S(=O)(=O)Nc2cccc(-c3csc(NC(=O)CCCCCN4CCN(CCO)CC4)n3)c2)cc1` is 11.4%.
`CCOc1ccc(NC2=C(Cl)C(=O)c3nc(C)ccc3C2=O)cc1`: the growth is 15.9%.
On the same count and under the same terms, for `COc1cc(/C=C2\C(=O)Nc3ccccc32)ccc1OCc1ccc(Cl)cc1` the value was 109%.
Still for that read-out and setting: for `COc1cc(-c2nc(SCCC(C)C)nc(NNC(=O)c3ccncc3)c2C#N)cc(OC)c1OC` the value was 42.9%; for `O=C(NNc1nc2cc(F)cc(F)c2n2cccc12)c1cnccn1`, 26.2%; for `O=C(CCn1cc[n+](CC(=O)c2ccc(-c3ccccc3)cc2)c1)Nc1cccc2cccnc12`, 70.7%.
Still for that read-out and setting: for `COc1c(N2CC3CCCNC3C2)c(F)cc2c(=O)c(C(=O)N/N=C/c3ccc4c(c3)OCO4)cn(C3CC3)c12` (stereo unspecified) the value was -19.2% (active); for `COc1ccc(/C=C(/C)c2ccc3ccc(OC)cc3[o+]2)c(O)c1`, 44.7%.
As for `CN(C)CCNC(=O)c1ccc(-c2nc3ccc4[nH]ncc4c3c3c2CCC3)cc1`, the growth is 12.6%.
On the same count and under the same terms, the figure for `COc1ccccc1NC1=C(Cl)C(=O)c2nc(C)ccc2C1=O` is 75%.
As for `CCNC(=O)N1CCc2cc(OC)c(OCCc3ccc(OC)cc3)cc2C1c1ccc(Cl)cc1C` (stereo unspecified), the growth was 2.45% (active).
For the compound `Cc1cc2nc(C(Cl)Cl)nc(-c3cccs3)n2n1`, the growth was -12.9% (active).
Turning to `CN(C)CCNC(=O)c1ccc(-c2nc3ccc4[nH]ncc4c3c3c2COCC3)cc1`, the growth was 16.7%.
As to `CN1CCN(Cc2ccc(NC(=O)c3cncc(C#Cc4cnc5ccc(OCC(C)(C)O)nn45)c3)cc2C(F)(F)F)CC1`, the growth is -22.7% (active).
Take `Nc1ncc(-c2ccc3ncnc(Nc4cccc(Cl)c4F)c3c2)cn1`: the growth was 78.9%.
Take `COc1ccc(/C=C/C(=O)c2cccc(NC(=O)CSc3nc4ccccc4c(=O)n3-c3ccccc3)c2)cc1OC`: the growth was 112%.
Same read-out and setting: for `O=C(NNc1nc2cc(F)ccc2n2c(CN3CCCC3)ccc12)c1cnccn1` the value was 24%; for `CC/C(=C/c1c(O)cccc1OC)c1ccc2c(OC)cccc2[o+]1`, 110%; for `CS(=O)(=O)Nc1cc(-c2ccc3ncc(C#N)c(NCc4ccccc4F)c3c2)cnc1Cl`, 11%.
Take `COc1ccccc1-n1cc(C#N)c(N)c1C(=O)c1ccc(Cl)cc1`: the growth is 52.8%.
With `N=c1c2cc(-c3ccccc3)oc2ncn1/N=C/c1ccc(Cl)cc1`, the growth is 98.7%.
`C=CCn1c(SCC(=O)Nc2ccc(C(=O)/C=C/c3cc(OC)c(OC)c(OC)c3)cc2)nnc1-c1c[nH]c2ccccc12`: the growth is -57.2% (active).
Still for that read-out and setting: the figure for `COC(=O)C[Se]C(=O)Cc1c(C)n(C(=O)c2ccc(Cl)cc2)c2ccc(OC)cc12` is 9.65% (active); for `COc1ccc(NC2=C(Cl)C(=O)c3nc(C)ccc3C2=O)cc1OC` it is 110%.
The same measure, in the same setting: the figure for `NC(N)=Nc1ccc(Oc2cccc(NC(N)=Nc3ccc(I)cc3F)c2)cc1` is 62.5%.

In a further assay the test system is SNB-75 CNS. The description is as above. To be noted: 10 µM unless noted.
As for `C=CCn1c(SCC(=O)Nc2ccc(C(=O)/C=C/c3ccc(Cl)cc3)cc2)nnc1-c1c[nH]c2ccccc12`, the growth was 93.5%.
In the case of `O=C(NNc1nc2cc(F)c(F)cc2n2c(CN3CC4CNCC4C3)ccc12)c1cnccn1` (stereo unspecified), the growth is 60%.
For the compound `COc1ccc2c(c1)c(CC(=O)[Se]CC#N)c(C)n2C(=O)c1ccc(Cl)cc1`, the growth was 73%.
`O=C(NNc1nc2cc(F)ccc2n2c(CN3CCC(O)C3)ccc12)c1cnccn1` (stereo unspecified): the growth was 51.9%.
The same measure, in the same setting: the figure for `COc1ccc(COc2ccc(/C=C3\C(=O)Nc4ccccc43)cc2OC)cc1` is 97.4%.
On the same count and under the same terms, for `O=C(NNc1nc2cc(F)ccc2n2c(CO)ccc12)c1cnccn1` the value was 42.9%; for `N#Cc1cn(Cc2ccc(Cl)cc2Cl)c(C(=O)c2ccc(Br)cc2)c1N`, 89.6%.
As for `O=C(CN1CCN(c2cc(=O)n(-c3ccccc3)c3ccccc23)CC1)Nc1nc(-c2ccccc2)cs1`, the growth is 71.6%.
The same measure, in the same setting: for `COc1ccc(CCOc2cc3c(cc2OC)CCN(C(=O)NCc2cocn2)C3c2ccc(C)cc2C)cc1` (stereo unspecified) the value was 39.2%.
Still for that read-out and setting: for `COc1ccc(Oc2ccc(/C=N/NC(=O)CSc3nc4ccccc4c(=O)n3-c3ccc(Cl)cc3)cc2)cc1` the value was 41.6%; for `N#Cc1cccc(CN2CCC3=C(C2)C(=O)N(Cc2ccc(Cl)cc2)C2=NCCCN23)c1`, 68%; for `O=C(NNc1nc2cc(F)ccc2n2c(CN3CC4CNCC4C3)ccc12)c1cnccn1` (stereo unspecified), 54.3%.
On the same count and under the same terms, the figure for `CCOc1ccccc1NC1=C(Cl)C(=O)c2nc(C)ccc2C1=O` is 101%.
As for `CCCCCc1ccc(S(=O)(=O)Nc2cccc(-c3csc(NC(=O)CCCCCN4CCN(CCO)CC4)n3)c2)cc1`, the growth was 98.5%.
On the same count and under the same terms, for `CCOc1ccc(NC2=C(Cl)C(=O)c3nc(C)ccc3C2=O)cc1` the value was 96.5%; for `COc1cc(/C=C2\C(=O)Nc3ccccc32)ccc1OCc1ccc(Cl)cc1`, 104%; for `COc1cc(-c2nc(SCCC(C)C)nc(NNC(=O)c3ccncc3)c2C#N)cc(OC)c1OC`, 27.1%.
In the case of `O=C(NNc1nc2cc(F)cc(F)c2n2cccc12)c1cnccn1`, the growth is 49.2%.
For the compound `O=C(CCn1cc[n+](CC(=O)c2ccc(-c3ccccc3)cc2)c1)Nc1cccc2cccnc12`, the growth was 45.4%.
`COc1c(N2CC3CCCNC3C2)c(F)cc2c(=O)c(C(=O)N/N=C/c3ccc4c(c3)OCO4)cn(C3CC3)c12` (stereo unspecified): the growth is 102%.
On the same count and under the same terms, for `COc1ccc(/C=C(/C)c2ccc3ccc(OC)cc3[o+]2)c(O)c1` the value was 85.6%.
For `CN(C)CCNC(=O)c1ccc(-c2nc3ccc4[nH]ncc4c3c3c2CCC3)cc1`, the growth was 40.3%.
Regarding `COc1ccccc1NC1=C(Cl)C(=O)c2nc(C)ccc2C1=O`, the growth was 105%.
Same read-out and setting: the figure for `CCNC(=O)N1CCc2cc(OC)c(OCCc3ccc(OC)cc3)cc2C1c1ccc(Cl)cc1C` (stereo unspecified) is 37.9%.
Regarding `Cc1cc2nc(C(Cl)Cl)nc(-c3cccs3)n2n1`, the growth is 75.3%.
Still for that read-out and setting: the figure for `CN(C)CCNC(=O)c1ccc(-c2nc3ccc4[nH]ncc4c3c3c2COCC3)cc1` is -30.1% (active); for `CN1CCN(Cc2ccc(NC(=O)c3cncc(C#Cc4cnc5ccc(OCC(C)(C)O)nn45)c3)cc2C(F)(F)F)CC1` it is -46.1% (active); for `Nc1ncc(-c2ccc3ncnc(Nc4cccc(Cl)c4F)c3c2)cn1` it is 53.2%.
Regarding `COc1ccc(/C=C/C(=O)c2cccc(NC(=O)CSc3nc4ccccc4c(=O)n3-c3ccccc3)c2)cc1OC`, the growth is 86.2%.
With `O=C(NNc1nc2cc(F)ccc2n2c(CN3CCCC3)ccc12)c1cnccn1`, the growth is 65%.
On to `CC/C(=C/c1c(O)cccc1OC)c1ccc2c(OC)cccc2[o+]1`, for which the growth was 98.8%.
Turning to `CS(=O)(=O)Nc1cc(-c2ccc3ncc(C#N)c(NCc4ccccc4F)c3c2)cnc1Cl`, the growth is 26.3%.
As to `COc1ccccc1-n1cc(C#N)c(N)c1C(=O)c1ccc(Cl)cc1`, the growth is 62.3%.
For the compound `N=c1c2cc(-c3ccccc3)oc2ncn1/N=C/c1ccc(Cl)cc1`, the growth was 88.7%.
Still for that read-out and setting: the figure for `C=CCn1c(SCC(=O)Nc2ccc(C(=O)/C=C/c3cc(OC)c(OC)c(OC)c3)cc2)nnc1-c1c[nH]c2ccccc12` is 91.2%; for `COC(=O)C[Se]C(=O)Cc1c(C)n(C(=O)c2ccc(Cl)cc2)c2ccc(OC)cc12` it is 73.5%; for `COc1ccc(NC2=C(Cl)C(=O)c3nc(C)ccc3C2=O)cc1OC` it is 111%.
As to `NC(N)=Nc1ccc(Oc2cccc(NC(N)=Nc3ccc(I)cc3F)c2)cc1`, the growth is 73.2%.

Values taken from PubChem BioAssay (NCI).
